DRV1 agonist: GPR32 (DRV1) agonism, beta-arrestin recruitment. O75388. CHO-K1 GPR32 beta-arrestin PathHunter luminescence, 90 min; zero percent set by DMSO-only wells. activation, % at 76.9 µM. 48,000 tested, 2.5% active;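 active means activation of at least 60% and not above a set upper limit, about 1 call in 100 departs from these limits; inconclusive means activation of 40% to 60%, or above that upper limit; inactive means activation under 40%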; further: 0% is about no effect
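PathHunter beta-arrestin recruitment in CHO-K1 cells stably expressing ProLink-tagged GPR32. Cells were exposed to compound for 90 min at 37 C, then chemiluminescence was read after 1 h detection at ambient temperature; DMSO served as basal control.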
p53null 32C tox: p53 null cell cytotoxicity, permissive temperature. 55,000 tested, 0.62% active. Potency, µM (highest dose often 46.1 µM), for the others: at the highest dose activity change, negative = cytotoxicity, usual class: cytotoxic. H1299-neo p53 null cells, ATP luminescence, 24 h, 32C;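 further: potency means the concentration at half of the fitted maximal effect; 0% = DMSO only and -100% = full killing by 100 µM tamoxifen; nearly all actives have a fitted effect of over 55% in size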
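H1299-neo (p53-null) cells, 600/well, were pre-incubated overnight at 37C, then exposed to compounds at up to 46 uM for 24 hr at 32C. Viability was measured as ATP content by luminescence, and AC50 values came from Hill fits.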
GALC G270D act: raises human GALC G270D mutant activity in cells | Potency, µM (doses to about 57.5 µM), hits mostly activators | P54803 | 45,000 tested, 0.1% active | 145M-Twi-hGALC-G270D cells (Twitcher mouse brain line with human GALC G270D), HMU-beta-Gal fluorescence, 48 h; further: potency means the concentration at half of the fitted maximal effect; 0% is about no effect; nearly all actives have a fitted effect of over 65% in size
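Mutant human GALC (G270D), stably expressed in a Twitcher mouse brain cell line lacking endogenous GALC, is measured in live-treated cells via 6-hexadecanoylamino-4-methylumbelliferyl-β-galactoside hydrolysis (0.1 mM final, pH 5.2) with fluorescent detection.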
p53null 39C tox: selectivity test: cytotoxicity in p53 null cells, nonpermissive temperature; H1299 p53-null (neo) cells, 39C, ATPlite viability, 24 h; Potency, µM (titrated, usually from 46.1 µM), without a hit: at the top dose activity, negative = cell killing, usual class: cytotoxic; 55,000 tested, 0.97% active; AID 904;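 further: potency means the concentration at half of the fitted maximal effect; 0% = DMSO only and -100% = full killing by 100 µM tamoxifen; nearly all actives have a fitted effect of over 50% in size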
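Cells seeded at 600/well, 37C overnight. Compound added (up to 46 uM), plates shifted to 39C for 24 hr. ATPlite added, luminescence read after 20 min at room temperature.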
FH mod: Identification of activators of human fumarate hydratase by quantitative high-throughput screening; Potency, µM (series often up to 79.9 µM), for inactives: at the highest dose activity change, negative = inhibition, actives largely listed as inhibitors; 54,000 tested, 0.22% active; Fumarate hydratase, mitochondrial (Homo sapiens), P07954; FH coupled MDH/diaphorase resazurin fluorescence, 15 min; further: potency means the concentration at half of the fitted maximal effect; on the % scale 0 is the no-effect control and ±100 the full control effect; the screen sought activators but most active calls are inhibition curves; nearly all actives have a fitted effect of over 45% in size
Target sequence (P07954 whole entry, looked up): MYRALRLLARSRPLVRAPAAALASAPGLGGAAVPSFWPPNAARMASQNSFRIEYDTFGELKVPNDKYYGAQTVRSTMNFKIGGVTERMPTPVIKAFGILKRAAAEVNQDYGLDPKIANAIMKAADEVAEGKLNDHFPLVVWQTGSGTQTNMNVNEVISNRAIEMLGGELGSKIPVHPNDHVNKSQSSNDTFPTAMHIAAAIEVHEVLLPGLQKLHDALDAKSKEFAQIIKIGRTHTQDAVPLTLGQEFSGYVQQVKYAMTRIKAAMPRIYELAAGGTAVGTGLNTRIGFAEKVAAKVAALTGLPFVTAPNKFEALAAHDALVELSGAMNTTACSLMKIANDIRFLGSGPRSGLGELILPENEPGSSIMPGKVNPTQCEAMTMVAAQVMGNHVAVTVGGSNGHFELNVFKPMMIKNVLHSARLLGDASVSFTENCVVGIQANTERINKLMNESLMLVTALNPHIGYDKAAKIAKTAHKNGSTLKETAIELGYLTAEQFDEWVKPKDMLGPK
NTMT1 inhibitor: NTMT1 methyltransferase inhibition; 59,000 tested, 2.5% active; Q9BV86; NTMT1 MTase-Glo SAH luminescence, purified enzyme; Potency, µM (top dose mostly 114 µM), for the others: at the highest dose activity change, negative = inhibition, actives largely listed as inhibitors;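 further: potency means the concentration at half of the fitted maximal effect; plate controls were DMSO vehicle for no effect and no enzyme for full effect; nearly all actives have a fitted effect of over 65% in size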
Sfp PPTase inh: Sfp PPTase inhibition, chemistry optimization; shares compounds with NTMT1 inhibitor; purified Sfp PPTase enzyme activity, qHTS; Potency, µM (series often up to 114 µM), for inactives: at the highest dose activity change, negative = inhibition, hits mostly inhibitors; 230 tested, 78% active; AID 540350
HM489 growth: reduces growth of B. subtilis HM489 strain | 220 tested, 50% active | B. subtilis HM489 (acpS-) growth, BacTiter-Glo, 5 h | shares compounds with NTMT1 inhibitor | Potency, µM (titrated, usually from 114 µM), for inactives: at the highest dose activity change, negative = inhibition, actives largely listed as inhibitors
Sfp gel opt: Sfp PPTase inhibition, gel-based detection. shares compounds with NTMT1 inhibitor. purified Sfp PPTase, gel-based product detection. Potency, µM (doses to about 250 µM), for inactives: at the top dose activity change, negative = inhibition, usual class: inhibitors. 220 tested, 54% active
Sfp inh gel: inhibits B. subtilis Sfp PPTase in gel-based assay; shares compounds with NTMT1 inhibitor; purified Sfp PPTase, gel-based product detection; Potency, µM (highest dose often 250 µM), for the others: at the highest dose activity change, negative = inhibition, actives largely listed as inhibitors; 45 tested, 90% active
Sfp SAR2: Sfp phosphopantetheinyl transferase inhibition, SAR round 2. purified Sfp enzyme, PPTase activity, qHTS. AID 602370. shares compounds with NTMT1 inhibitor. Potency, µM (series often up to 57.1 µM), inactives show top-dose activity change, negative = inhibition, hits mostly inhibitors. 230 tested, 87% active
hGST A1-1 inh: hGST A1-1 enzyme inhibition, Sfp SAR counter-screen; shares compounds with NTMT1 inhibitor; hGST A1-1 enzyme activity counter-screen, qHTS; Potency, µM (highest dose often 114 µM), without a hit: at the highest dose activity change, negative = inhibition, actives largely listed as inhibitors; 55 tested, under 10 active
HSD17B4 counter: counter-screen for HPGD inhibitors: human HSD17B4 inhibition; Potency, µM (series often up to 57.1 µM), without a hit: at the highest dose activity change, negative = inhibition, usual class: inhibitors; shares compounds with NTMT1 inhibitor; 230 tested, 10% active; purified HSD17B4, estradiol/NAD+, NADH fluorescence
ALDH1A1 inh: inhibits human ALDH1A1, off-target for HPGD inhibitors. shares compounds with NTMT1 inhibitor. recombinant ALDH1A1, NADH fluorescence, propionaldehyde/NAD+. Potency, µM (series often up to 57.1 µM), for the others: at the highest dose activity change, negative = inhibition, actives largely listed as inhibitors. 230 tested, 93% active. AID 743195
NNMT inh: counter-screen for NTMT1 inhibitors: human NNMT inhibition. 120 tested, 10% active. NNMT MTase-Glo luminescence, SAH detection. Potency, µM (titrated, usually from 57.1 µM), for inactives: at the top dose activity, negative = inhibition, hits mostly inhibitors. shares compounds with NTMT1 inhibitor
Target sequence (P40261 whole entry, looked up): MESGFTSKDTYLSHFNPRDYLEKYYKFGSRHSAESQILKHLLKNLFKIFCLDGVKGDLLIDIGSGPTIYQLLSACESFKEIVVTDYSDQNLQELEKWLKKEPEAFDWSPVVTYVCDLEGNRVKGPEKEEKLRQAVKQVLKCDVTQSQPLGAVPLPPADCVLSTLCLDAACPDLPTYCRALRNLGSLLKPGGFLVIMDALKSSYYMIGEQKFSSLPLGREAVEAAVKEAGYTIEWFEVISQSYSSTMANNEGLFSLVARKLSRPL
The depositor's hits bear a star; i = inactive; u = inconclusive; x = no result given; ! = not confirmed by another sample; [ ] = dose if it differs, or a comment. Hits are enriched below; roughly 3.9% of the tested compounds scored in any of these assays. Unless noted, the call rests on the fitted dose curve; in most records, active means well fitted curve in the direction sought with a large enough effect; inconclusive means small, poorly fitted or top-dose-only effect, or another doubt; inactive means no such curve, though single readings can be large; an effect the other way counts as inactive or inconclusive.

SMILES	DRV1 agonist	p53null 32C tox	GALC G270D act	p53null 39C tox	FH mod	NTMT1 inhibitor	others
CCC[C@@H](NC(=O)[C@@H]1[C@H]2CCC[C@@H]2CN1C(=O)[C@@H](NC(=O)[C@@H](NC(=O)c1cnccn1)C1CCCCC1)C(C)(C)C)C(=O)C(=O)NC1CC1	x	x	x	x	-9%[53.3 µM]	-25%[57.5 µM]
Nc1ccc(C(=O)Nc2cccc(-c3nc(N4CCOCC4)c4oc5ncccc5c4n3)c2)cn1	x	x	x	x	-10%	11%	NNMT inh=-18%
NC(=O)c1cccc(-c2cc(OC(=O)NC3CCCCC3)ccc2O)c1	x	x	x	x	-12%	u	NNMT inh=-18%
O=C(Nc1ccc(F)c(C(F)(F)F)c1)Nc1nc(-c2ccncc2)cs1	x	x	x	x	x	4%[57.5 µM]
N#C/C(=C\c1ccc(-c2ccc(Br)cc2)o1)C(=O)Nc1ccccc1O	12	4%	i	-11%	-1%	-11%
COc1cc(Nc2nc3ccccc3nc2NS(=O)(=O)c2ccc(NC(=O)c3ccc(OC)c(C)c3)cc2)cc(OC)c1	x	x	x	x	-14%	1%[57.5 µM]
O=C(OC1C=C(CO)C2C(OC3OC(CO)C(O)C(O)C3O)OC=CC12)c1ccc(O)cc1 (stereo not drawn)	x	x	x	x	-9%[53.3 µM]	11%[29.8 µM]
COc1cc(N2CCOCC2)ccc1Nc1ncc(F)c(Nc2ccccc2NS(C)(=O)=O)n1	x	x	x	x	-1%	9%[57.5 µM]
Cc1[nH]c(/C=C2\C(=O)Nc3cc(-c4ccccc4)ccc32)c(C)c1CCC(=O)O	x	x	x	x	-18%	u	NNMT inh=28%
CCCn1cc2c(nc(NC(=O)Nc3ccc(OC)cc3)n3nc(-c4ccco4)nc23)n1	x	x	x	x	-10%	2%[57.5 µM]
COc1cccc(NC(=S)N2CCN(c3cccc(C(F)(F)F)c3)CC2)n1	x	x	x	x	x	x	Sfp PPTase inh=13µM*;HM489 growth=42µM*;Sfp gel opt=20µM*;Sfp SAR2=11µM*;HSD17B4 counter=19µM*;ALDH1A1 inh=15µM*
CN1CCN(c2ccc(NC(=O)CN(C)Cc3c(O)ccc4ccccc34)cc2)CC1	x	x	x	x	x	-6%[57.5 µM]
COc1cc(OC)cc(-c2nc3ccccc3c(=O)o2)c1	x	6%	x	14%	x	x
Cc1ccc(CCNC(=O)CN(c2ccc(C)cc2)S(=O)(=O)N(C)C)cc1	26	1%	i	16%	-3%	4%
O=C1CC(c2ccc([N+](=O)[O-])cc2)=NN1c1ccccc1	x	x	x	x	-8%	-12%[57.5 µM]
Cc1ccnc(NC(=S)N[C@H]2CCN(c3cccc(C(F)(F)F)c3)C2)c1	x	x	x	x	x	8%[57.5 µM]	Sfp PPTase inh=-3%;HM489 growth=u;Sfp gel opt=u;Sfp SAR2=u;HSD17B4 counter=0%;ALDH1A1 inh=22µM*
CCOc1ccc(CCNC(=O)c2ccc3c(c2)c(C)c(C)n3Cc2ccccc2)cc1OCC	-20	11%	i	9%	-24%	-4%
Cc1ccc(NS(=O)(=O)c2ccc(C(=O)Nc3nc(-c4ccccc4)cs3)cc2)cc1	x	x	x	x	x	7%
COc1cccc(CNC(=O)Cn2c(SCC(=O)Nc3ccc(F)cc3)nc3ccccc32)c1	46	u	i	u	-14%	u
FC(F)(F)c1cccc(N2CCN(C(=S)Nc3ccccn3)CC2)c1	x	x	x	x	x	x	Sfp PPTase inh=2.4µM*;HM489 growth=37µM*;Sfp gel opt=25µM*;Sfp SAR2=0.91µM*;HSD17B4 counter=-27%;ALDH1A1 inh=7.6µM*
Cc1ccnc(NC(=S)N2CCC(Nc3cccc(C(F)(F)F)c3)CC2)c1	x	x	x	x	x	-17%	Sfp PPTase inh=1.9µM*;HM489 growth=12µM*;Sfp gel opt=0.4µM*;Sfp SAR2=1µM*;HSD17B4 counter=2%;ALDH1A1 inh=4.8µM*
CCCCN(C)C(=O)Cn1nc(-c2ccccc2C)ccc1=O	x	x	x	x	x	9%

From PubChem BioAssay
